Results reported in PubChem BioAssay (Tox21).
Inconclusive results are not listed. Activity calls are given as the source filed them. Unless noted, calls come from the whole dose curve; as a rule, active = well fitted curve in the direction sought with a large enough effect in the repeat runs; inconclusive = weak or mixed curves; inactive = no such curve, though single readings can be large; an effect the other way counts as inactive or inconclusive.

What was measured:
[1] = qHTS assay for small molecule agonists of the p53 signaling pathway (AID 651631; calls by dose curve; note: nearly all actives have a fitted effect of over 15% in size; note: potency is the fitted concentration of half-maximal effect)
Method in brief: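 HCT-116 cells carrying a stable p53 response element–beta-lactamase reporter were plated, rested 5 h at 37 °C, then exposed to compound in DMSO for 16 h at 37 °C; reporter activity was read as FRET substrate fluorescence after 2 h at room temperature.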

[2] = qHTS assay for small molecules that induce genotoxicity in human embryonic kidney cells expressing luciferase-tagged ATAD5 (AID 651632); note: nearly all actives have a fitted effect of over 15% in size
Method in brief: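 A rise in luciferase signal from ATAD5-tagged HEK293T cells marks genetic stress. Cells were exposed to compounds for 16 hr at 37C, 5% CO2, then luciferase was quantified after a 30 min room-temperature incubation with Amplite.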

[3] = qHTS assay for small molecule agonists of the p53 signaling pathway - cell viability (AID 651633; calls by dose curve; note: series mostly up to about 83 µM; nearly all actives have a fitted effect of over 30% in size)
Method in brief: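 p53RE-bla cells, seeded at 4,000 per well and rested 5 h at 37 C/5% CO2, received compounds in DMSO for 16 h at 37 C. CellTiter-Glo was then added, and luminescence was read after 30 min at room temperature to gauge cytotoxicity.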

[4] = qHTS assay for small molecules that induce genotoxicity in human embryonic kidney cells expressing luciferase-tagged ATAD5 - cell viability (AID 651634; calls by dose curve; note: nearly all actives have a fitted effect of over 25% in size)
Method in brief: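 Cytotoxicity counter-readout: after 15.5 hr compound treatment at 37C, live-cell protease activity in ATAD5-luciferase HEK293T cells measured by CellTiter-Fluor fluorescence, 30 min development at 37C.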

[5] = qHTS assay to test for compound auto fluorescence at 590 nm (red) in HepG2 cells (AID 720674)
Method in brief: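 Intrinsic compound fluorescence in the red window (Ex/Em 540/590 nm) is measured in attached HepG2 cells exposed for 1 hr, DMSO vehicle as baseline, benchmarked to Rose Bengal sodium.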

[6] = qHTS assay to test for compound auto fluorescence at 535 nm (green) in HepG2 cells (AID 720675)
[7] = qHTS assay to test for compound auto fluorescence at 460 nm (blue) in HEK293 cells (AID 720678)
Method in brief: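 Blue read-out at excitation 405 nm and emission 460 nm follows overnight compound exposure of HEK293 cells at 37C in 5% CO2. Activity is given as auto fluorescence equivalency to triamterene.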

[8] = qHTS assay to test for compound auto fluorescence at 590 nm (red) in HEK293 cells (AID 720679)
Method in brief: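 Red channel, Ex/Em 540/590nm; signal expressed as equivalency to Rose Bengal sodium. HEK293, 2,000 cells/well, 10% dialyzed FBS; 23 nL compound pinned after 4-5 hr attachment; overnight 37C/5% CO2 before reading.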

[9] = qHTS assay to test for compound auto fluorescence at 535 nm (green) in HEK293 cells (AID 720680)
[10] = qHTS assay to test for compound auto fluorescence at 460 nm (blue) in HEK293 cell free culture (AID 720681)
Method in brief: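 Test compounds were pinned into cell-free culture medium (DMEM with 10% FBS) and fluorescence was read directly at Ex/Em 405/460 nm. Signals were expressed as fluorescence equivalents of triamterene, with DMSO vehicle as control.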

[11] = qHTS assay to test for compound auto fluorescence at 535 nm (green) in HEK293 cell free culture (AID 720682)
Method in brief: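 Read-out: 485/535 nm fluorescence intensity, calibrated against fluorescein. Medium only (DMEM + 10% FBS, no cells); test compound or DMSO vehicle added by pintool before plate reading.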

[12] = qHTS assay to test for compound auto fluorescence at 590 nm (red) in HEK293 cell free culture (AID 720683)
Method in brief: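 Tox21 10K library compounds were pinned into cell-free DMEM with 10% FBS and fluorescence was read at excitation 540 nm. Activity is expressed as Rose Bengal sodium equivalency.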

[13] = qHTS assay to test for compound auto fluorescence at 590 nm (red) in HepG2 cell free culture (AID 720684)
Method in brief: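 Ex 540 / Em 590 nm read of compound in cell-free MEM (10% FBS). Rose Bengal sodium reference.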

[14] = qHTS assay to test for compound auto fluorescence at 460 nm (blue) in HepG2 cell free culture (AID 720685)
Method in brief: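 Cell-free plates of MEM plus 10% FBS received 23 nL compound or DMSO vehicle; blue-channel (405/460 nm) intensity scored against triamterene as reference fluorophore.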

[15] = qHTS assay to test for compound auto fluorescence at 535 nm (green) in HepG2 cell free culture (AID 720686)
[16] = qHTS assay to test for compound auto fluorescence at 460 nm (blue) in HepG2 cells (AID 720687)
Method in brief: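 Cells (2,000/well in MEM with 10% FBS) attached overnight at 37 C, then were exposed to compound or DMSO for 1 hr at 37 C, 5% CO2. Fluorescence read at Ex/Em 405/460 nm, expressed as triamterene-equivalent signal.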

[17] = target: Glucocorticoid receptor (Homo sapiens) (UniProt P04150); experiment: qHTS assay to identify small molecule agonists of the glucocorticoid receptor (GR) signaling pathway (AID 720691; active = well fitted activation curve with a large enough effect in the signal ratio in the repeat runs, not every such curve was filed as active; the % refers to the signal ratio)
Sequence of Glucocorticoid receptor (Homo sapiens) (P04150 whole entry, looked up): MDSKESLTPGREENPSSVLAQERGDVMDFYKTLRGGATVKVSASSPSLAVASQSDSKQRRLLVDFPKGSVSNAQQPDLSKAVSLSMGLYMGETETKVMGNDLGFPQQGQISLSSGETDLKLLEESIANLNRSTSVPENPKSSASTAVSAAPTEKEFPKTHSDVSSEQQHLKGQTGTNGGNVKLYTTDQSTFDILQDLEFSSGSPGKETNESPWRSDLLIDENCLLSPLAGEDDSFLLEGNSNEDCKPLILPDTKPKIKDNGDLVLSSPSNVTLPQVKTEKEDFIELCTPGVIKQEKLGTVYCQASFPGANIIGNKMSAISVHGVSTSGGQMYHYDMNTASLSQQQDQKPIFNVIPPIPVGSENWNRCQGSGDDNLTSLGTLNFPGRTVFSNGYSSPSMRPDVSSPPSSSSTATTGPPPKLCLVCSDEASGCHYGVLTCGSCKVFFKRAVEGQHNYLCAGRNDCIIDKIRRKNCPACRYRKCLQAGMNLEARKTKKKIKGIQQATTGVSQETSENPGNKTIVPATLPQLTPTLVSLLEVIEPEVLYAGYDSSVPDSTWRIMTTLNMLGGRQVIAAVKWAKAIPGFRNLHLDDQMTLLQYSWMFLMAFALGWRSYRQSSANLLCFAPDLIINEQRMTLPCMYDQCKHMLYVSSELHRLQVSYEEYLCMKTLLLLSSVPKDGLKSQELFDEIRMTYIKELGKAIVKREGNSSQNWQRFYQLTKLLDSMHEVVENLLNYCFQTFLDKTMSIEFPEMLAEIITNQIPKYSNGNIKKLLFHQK
Method in brief: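 Agonist-mode qHTS in HeLa cells stably expressing a glucocorticoid-response-element beta-lactamase reporter. Fluorescence intensity read with FRET substrate (2 h, room temperature) after 18 h compound treatment at 37 C.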

[18] = target: Glucocorticoid receptor (Homo sapiens) (UniProt P04150); experiment: qHTS assay to identify small molecule antagonists of the glucocorticoid receptor (GR) signaling pathway (AID 720692; active = well fitted inhibition curve with a large enough effect in the signal ratio in the repeat runs, not every such curve was filed as active; the % refers to the signal ratio)
Method in brief: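 Inhibition of dexamethasone-driven (5 nM final) beta-lactamase expression was measured in GRE-reporter HeLa cells over 18 h at 37C. Fluorescence was read after 2 h with the B/G FRET substrate at room temperature.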

[19] = qHTS assay for small molecule disruptors of the mitochondrial membrane potential - cell viability (AID 720634; calls by dose curve;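 note: human HepG2 liver cancer cells; series mostly up to about 83 µM; nearly all actives have a fitted effect of over 20% in size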)
Method in brief: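 Cytotoxicity was quantified from ATP content by CellTiter-Glo luminescence in the same wells as the MMP dye read-out. HepG2 (2,000 cells/well) were plated overnight and exposed to compounds for 1 hr at 37 C.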

[20] = qHTS assay for small molecule disruptors of the mitochondrial membrane potential (AID 720635)
Method in brief: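 HepG2 cells (2,000/well) attached overnight at 37C, then took compound for 1 hr at 37C, 5% CO2. Mito-MPS dye was added for 30 min; fluorescence was read at 490/535 nm (monomers) and 540/590 nm (aggregates).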
% is set by controls: 0 for no effect and ±100 for the full control effect.

C=C[Si]1(C)O[Si](C)(C=C)O[Si](C)(C=C)O[Si](C)(C=C)O1 (stereo unspecified)
inactive: Potency [1] | Potency [2] | Potency [3] | Potency [4] | outcome [5] | outcome [6] | Potency [7] | outcome [8] | outcome [9] | Potency [10] | outcome [11] | outcome [12] | outcome [13] | outcome [14] | outcome [15] | outcome [16] | Potency [17]

S=c1[nH][nH]c(=S)s1
inactive: Potency [1] | Potency [2] | Potency [3] | Potency [4] | outcome [5] | outcome [6] | Potency [7] | outcome [8] | outcome [9] | Potency [10] | outcome [11] | outcome [12] | outcome [13] | outcome [14] | outcome [15] | outcome [16] | Potency [17] | Potency [18]

COC(=O)Cc1cccc2ccccc12
inactive: Potency [1] | Potency [2] | Potency [3] | Potency [4] | outcome [5] | outcome [6] | Potency [7] | outcome [8] | outcome [9] | Potency [10] | outcome [11] | outcome [12] | outcome [13] | outcome [15] | Potency [17]

CCN(CCCCOC(=O)c1ccc(OC)c(OC)c1)C(C)Cc1ccc(OC)cc1 (stereo unspecified)
inactive: Potency [1] | Potency [2] | Potency [3] | Potency [19] | Potency [20] | fluorescence, relative to Rose Bengal [5] 0.21% [at 18.6 µM] | fluorescence, % of fluorescein control [6] 0.0889% [at 18.6 µM] | fluorescence, % of triamterene [7] 0.0022% [at 18.6 µM] | fluorescence, % of fluorescent control [8] -0.338% [at 18.6 µM] | fluorescence, % of fluorescein [9] 0.0099% [at 18.6 µM] | fluorescence, % of fluorescent control [10] 0.0098% [at 18.6 µM] | activity change [11] 0.0553% [at 18.6 µM] | fluorescence, % of fluorescent control [12] -0.0979% [at 18.6 µM] | fluorescence, % of Rose Bengal [13] 0.006% [at 18.6 µM] | fluorescence, % of fluorescent control [14] 0.0055% [at 18.6 µM] | fluorescence, % of fluorescein control [15] 0.0076% [at 18.6 µM] | fluorescence, % of fluorescent control [16] 0.0432% [at 18.6 µM] | Potency [17] | Potency [18]

CO[C@@H]1[C@@H](O[C@@H]2O[C@H](C)[C@@H](O[C@H]3C[C@@](C)(O)[C@@H](O)[C@H](C)O3)[C@H](N(C)C)[C@H]2O)[C@@H](CC=O)C[C@@H](C)[C@@H](O[C@@H]2CC[C@H](N(C)C)[C@@H](C)O2)/C=C/C=C/C[C@@H](C)OC(=O)C[C@H]1OC(C)=O
inactive: Potency [1] | Potency [2] | Potency [3] | Potency [19] | Potency [20] | outcome [6] | Potency [7] | outcome [8] | outcome [9] | Potency [10] | outcome [11] | outcome [12] | outcome [13] | outcome [15] | outcome [16] | Potency [17]

CCCCCCC/C=C/C=O
inactive: Potency [1] | Potency [2] | Potency [3] | Potency [19] | outcome [6] | Potency [7] | outcome [8] | outcome [9] | Potency [10] | outcome [11] | outcome [12] | outcome [13] | outcome [14] | outcome [15] | outcome [16] | Potency [17]

CC(=O)Nc1ccn(C2COC(COC(=O)c3ccccc3)O2)c(=O)n1 (stereo unspecified)
active: Potency [1] 3.76 µM
inactive: Potency [2] | Potency [4] | Potency [19] | Potency [20] | outcome [5] | outcome [6] | outcome [8] | outcome [9] | Potency [10] | outcome [11] | outcome [12] | outcome [13] | outcome [15] | outcome [16]
